FBW7 activator = FBW7 E3 ligase activators, primary screen, biochemical, AlphaScreen, human; F-box/WD repeat-containing protein 7 (Homo sapiens), Q969H0; AlphaScreen FBW7–phospho-cyclin E peptide binding, activator screen; normalized activity (activation), % at 26.1 µM; hit rate 0.13% among 650,000; in the data active = normalized activity above about 1.9%;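 also: purified mutant Fbw7 with reduced substrate affinity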
TEAD-YAP block = TEAD-YAP interaction inhibition, primary screen, TEAD-YAP interaction inhibitor project, luminescence, HEK-TIYL cells; TEAD-Gal4/YAP UAS-luciferase luminescence; inhibition, % at 9.12 µM; hit rate 1.4% among 640,000; in the data active = inhibition above about 32%;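 also: 0% = median of test compound wells and 100% = reference inhibitor wells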
GPR151 ag = activators of human GPR151, primary screen, cell-based, PathHunter beta-arrestin, luminescence. G-protein coupled receptor 151 (Homo sapiens), Q8TDV0. PathHunter beta-arrestin GPR151 cells. activation, % at 11.2 µM. hit rate 1% among 650,000. AID 1508602, 2020; in the data active = activation above about 4.9%;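 also: 0% = median of compound wells and 100% = cells with positive control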
Target sequence (Q8TDV0 whole entry, looked up): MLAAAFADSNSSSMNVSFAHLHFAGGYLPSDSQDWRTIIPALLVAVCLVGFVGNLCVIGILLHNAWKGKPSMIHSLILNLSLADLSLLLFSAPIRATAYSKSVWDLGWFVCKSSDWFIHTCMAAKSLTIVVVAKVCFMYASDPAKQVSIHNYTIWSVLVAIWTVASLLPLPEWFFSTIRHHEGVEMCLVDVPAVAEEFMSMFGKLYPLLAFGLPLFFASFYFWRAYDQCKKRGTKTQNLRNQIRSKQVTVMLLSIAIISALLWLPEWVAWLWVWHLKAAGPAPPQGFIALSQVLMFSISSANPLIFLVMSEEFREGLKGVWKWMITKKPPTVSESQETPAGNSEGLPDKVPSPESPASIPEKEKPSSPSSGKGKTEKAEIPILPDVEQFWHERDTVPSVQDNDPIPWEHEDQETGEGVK
MITF primary = MITF inhibitors, primary screen, biochemical, AlphaScreen, human | Microphthalmia-associated transcription factor (Homo sapiens), O75030 | AlphaScreen MITF homodimerization, bead proximity signal | inhibition, % at 2.6 µM | hit rate 0.91% among 650,000; in the data active = inhibition above about 50%;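 also: 0% = vehicle wells with protein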
GPR151 confirm = GPR151 activators, triplicate retest, confirmation, cell-based, PathHunter beta-arrestin, luminescence. shares compounds with GPR151 ag. GPR151 PathHunter beta-arrestin cells, 90 min; % of EA-reagent control over plate median. activation, % at 11.2 µM. 6,700 tested, under 10 active. AID 1508609, 2020;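 active = mean percent activation across replicates above the confirmation screen cutoff of 4.91%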
GPR119 ag = GPR119 activators in beta-arrestin cells, counter-screen for GPR151 activator project, cell-based, PathHunter beta-arrestin, luminescence, triplicate; shares compounds with GPR151 ag; 90 min; 0 = compound-well median, 100 = enzyme-acceptor control; activation, % at 11.2 µM; hit rate 0.3% among 6,700; AID 1508611, 2020;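 active = mean percent activation in the counterscreen above 29.09%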;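 also: counterscreen on off-target GPR119 to flag nonselective hits from the GPR151 activator screen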
An asterisk follows results filed as active; / = no result given; ! = a repeat was not active. Shown are actives, neighbours in structure and some others; about 3.5% of the full set was active somewhere.

SMILES | FBW7 activator | TEAD-YAP block | GPR151 ag | MITF primary | GPR151 confirm | GPR119 ag
O=[N+]([O-])c1cc(CNCc2ccccc2)ccc1N1CCCCC1 | 0 | -45 | 5.6* | 44 | 1 | 6
O=C(CSc1nnnn1-c1ccccc1)Nc1ccc(OC(F)(F)F)cc1 | 0 | 6 | 7.7* | 12 | 0 | 5
O=C(C1CCN(S(=O)(=O)c2ccccc2)CC1)N1CCCC2CCCCC21 (stereo not drawn) | 0 | 4 | 6.2* | 11 | 1 | 5
FC(F)(F)c1ccc(Cn2cnc3c(Nc4ccc(N5CCOCC5)cc4)nc(Cl)nc32)cc1 | 0 | 4 | 6.9* | -1 | 1 | -2
CC(C)C1C2CCC(C2)C1N (stereo not drawn) | 0 | 0 | 5.3*! | 10 | -1 | -11
COc1ccccc1NC(=O)CSc1nc2cc3c(cc2cc1C#N)OCO3 | 0 | 3 | -1 | -9 | / | /
O=C(Nc1c2c(nn1-c1ccc([N+](=O)[O-])cc1)CSC2)c1ccc(S(=O)(=O)N2CCCCC2)cc1 | 0 | 3 | 1 | -2 | / | /
O=C(NN(c1ccccc1)c1ccccc1)c1cccc(C(=O)NN(c2ccccc2)c2ccccc2)c1 | 0 | 11 | -1 | -5 | / | /
CCOC(=O)C1=C(C)NC(SCC(=O)Nc2cc(C)on2)=C(C#N)C1c1cccs1 (stereo not drawn) | 0 | 16 | 5.8* | 9 | -1 | -8
Cc1cc(C(=O)N2CCOCC2)c(C)o1 | 0 | -8 | 0 | 15 | / | /
CCOc1cc(-c2nc3sc4c(c3c(=O)[nH]2)CCCC4)ccc1OCc1ccccc1F | 0 | -7 | 5.5* | -1 | 1 | -8
COc1ccc(OC)c(N(CC(=O)Nc2ccc(F)cc2)S(C)(=O)=O)c1 | 0 | 6 | 0 | 24 | / | /
COC(=O)c1ccccc1NC(=O)c1ccccc1OC | 0 | 3 | 1 | 6 | / | /
COc1ccc(NC(=S)NNS(=O)(=O)c2cccc([N+](=O)[O-])c2)cc1 | 0 | -11 | 4.9* | -24 | 0 | -13
COc1ccc(CN2CCSCC2)c(OC)c1 | 0 | -2 | -1 | 0 | / | /
C=CCn1c(C(=O)OCC)cc2oc(C)cc21 | 0 | 4 | 5.7* | -7 | 0 | 6
CC(=O)c1cccc(NC(=O)Nc2ccc(Oc3ccccc3)cc2)c1 | 0 | -2 | 0 | 13 | / | /
COc1ccccc1/C=N/NC(=O)c1ccccc1Cl | 0 | -4 | 0 | 24 | / | /
CCOC(=O)C1CCCN(c2ccc(NC(=O)c3snc4c(=O)[nH]cnc34)cc2)C1 (stereo not drawn) | 0 | -7 | 7.4* | 1 | 1 | 10
CCC(C)Nc1c(-c2ccccc2)c(=O)c1=O (stereo not drawn) | 0 | 9 | 1 | 9 | / | /
COc1ccc(C(=O)Nc2ccc(C(=O)N/N=C/c3ccc(O)cc3O)cc2)cc1 | 0 | -6 | 8.6* | -3 | 0 | 3
NC(=O)CC1C(=O)N(c2ccc(Cl)cc2)C(=S)N1Cc1cccnc1 (stereo not drawn) | 0 | 7 | 5.4* | 7 | 0 | 3
O=C1CN(O)C=C2N=c3ccccc3=C2N1c1ccc(Cl)cc1 | 0 | 1 | 0 | -1 | / | /
COc1ccc2c(c1)CC(c1nc3ccc(-c4ccnc(N)c4)cc3[nH]1)CO2 (stereo not drawn) | 0 | 21 | 0 | 22 | / | /
O=c1[nH]c(Nc2ccccc2)nnc1Cc1ccccc1Cl | 0 | 4 | 0 | -7 | / | /
SMILES | FBW7 activator | TEAD-YAP block | GPR151 ag | MITF primary | GPR151 confirm | GPR119 ag
O=C(Nc1ccc(N2CCCC2)cc1)c1cc([N+](=O)[O-])ccc1N1CCOCC1 | 0 | -10 | 2 | 8 | / | /
CCOC(=O)c1sc2nccc3c2c1N=CN3c1ccccc1 | 0 | -13 | 5.3* | 11 | 0 | 0
O=C1CC(c2nc3ccccc3n2Cc2ccccc2F)CN1c1ccccc1 (stereo not drawn) | 0 | -11 | 8.8* | -3 | 0 | -9
COc1ccccc1CNC(=O)c1ccc2c(=O)n(CCc3c[nH]c4ccccc34)c(=S)[nH]c2c1 | 0 | -1 | 2 | -14 | / | /
C=CCNC(=S)NNC(=O)COc1ccc2cc(Br)ccc2c1 | 0 | -74 | 9.7* | -10 | 0 | -4
CC(C)Oc1ccc(NC(=O)/C=C/c2ccc(F)cc2)cc1 | 0 | -28 | 6.7* | 15 | 1 | -2
CC1CCCN(C(=O)Cc2ccc(Br)cc2)C1 (stereo not drawn) | 0 | -37 | -1 | -4 | / | /
CCN(CC)c1nc(NCc2cccnc2)nc(N2CCN(c3ccccn3)CC2)n1 | 0 | -1 | 6.0* | 7 | -1 | -14
Cc1ccccc1N(C)S(=O)(=O)c1ccc2[nH]cc(C(=O)N3CCC(C)CC3)c(=O)c2c1 | 0 | 17 | 5.1* | 10 | 0 | 2
COc1ccc(CN2CCC(C(=O)N3CCc4ccccc4C3)CC2)cc1 | 0 | 2 | 0 | 30 | / | /
COc1ccccc1NS(=O)(=O)c1cccc(C(F)(F)F)c1 | 0 | 3 | 6.8* | -6 | 0 | 10
O=[N+]([O-])c1cccc(/C=C/c2ccc3cccc(O)c3n2)c1 | 0 | -37 | -2 | 8 | / | /
Cc1ccccc1N1C(=O)NC(=O)/C(=C\c2ccc(O)c(O)c2)C1=O | 0 | -5 | 0 | 45 | / | /
Cc1ccc(NP2(=O)C=C(c3ccccc3)OC(c3ccccc3)=C2)c(C)c1 | 0 | -2 | 0 | 8 | / | /
CCOc1ccc(NC(=O)C2c3cccc[n+]3CC(=O)N2c2ccccc2O)cc1 (stereo not drawn) | 0 | -35 | 5.1* | 9 | -1 | 0
C=CCN(CC=C)CCOc1ccc(C)cc1OC | 0 | -5 | 0 | 25 | / | /
CCOC(=O)N1CCN(Cc2cccc(C)c2)CC1 | 0 | 5 | 0 | 15 | / | /
CC(=O)c1ccc(NC(=O)c2ccc(C(=O)c3c(C)cc(C)cc3C)cc2)cc1 | 0 | 3 | 0 | 15 | / | /
CC(C)NC(=O)CSc1nc(Cc2ccccc2)nc2ccccc12 | 0 | -12 | -1 | -18 | / | /
Cc1cc(C)n2nc(C(=O)N/N=C/c3cc([N+](=O)[O-])ccc3O)nc2n1 | -1 | 2 | 5.8* | 3 | -1 | -3
N=C1c2ccccc2CN1NC(=O)C(Cc1c[nH]c2ccccc12)NC(=O)c1ccccc1 (stereo not drawn) | 0 | 7 | 2 | 1 | / | /
COc1ccc(OC)c(N2C(=O)NC(=O)/C(=C/c3cccs3)C2=O)c1 | 0 | -3 | 1 | -2 | / | /
O=C1NCC(O)=C1C=Nc1ccc(O)cc1 | 0 | 5 | 0 | 15 | / | /

From PubChem BioAssay
